Reference: PubChem BioAssay (EPA / NIEHS)
The source made the active and inactive calls. Rule for the calls: active = hit-call score of the fitted dose curve at least 0.9, where 1 is the maximum; inactive = score below 0.9.

Assay: APR_HepG2_P-H2AX_24hr: Apredica 24-hour HepG2 Assay for H2AX Phosphorylation (AID 2282920)
Details: high-content imaging, actives raise or lower the signal
Protocol: APR_HepG2_24hr is a cell-based, multiplexed-readout assay that uses HepG2, a human liver cell line, with measurements taken at 24 hours after chemical dosing in a 384-well plate.APR_HepG2_P-H2AX_24hr is one of 10 assay component(s) measured or calculated from the APR_HepG2_24hr assay. It is designed to make measurements of dna content, a form of viability reporter, as detected with fluorescence intensity signals by HCS Fluorescent Imaging technology.Data from the assay component APR_HepG2_P-H2AX_24hr was analyzed into 1 assay endpoint. This assay endpoint, APR_HepG2_P-H2AX_24hr, was analyzed with bidirectional fitting relative to DMSO as the negative control and baseline of activity. Using a type of viability reporter, measures of protein for gain or loss-of-signal activity can be used to understand the signaling at the pathway-level as they relate to the gene . Furthermore, this assay endpoint can be referred to as a primary readout, because this assay has produced multiple assay endpoints where this one serves a signaling function. To generalize the intended target to other relatable targets, this assay endpoint is annotated to the dna binding intended target family, where the subfamily is cellular response to DNA damage stimulus.
Cells were treated with dimethyl sulfoxide (DMSO) as a solvent control at a final concentration of 0.5% v/v or with compounds in DMSO with a resulting final DMSO concentration of 0.5% v/v. Compound treatment was done at concentrations of 0.39, 0.78, 1.56, 3.12, 6.24, 12.5, 25, 50, 100, and 200 uM in duplicate on each plate. Cells were treated with compounds for 1, 24, or 72 hr. Carbonyl […] m-chloro-phenylhydrazone (CCCP) and taxol were used as positive controls for mitochondrial function and cytoskeletal stability, respectively; DMSO served as the negative control for this experiment. Cells were fixed by the direct addition of 50 uL formaldehyde in Hank's Balanced Salt Solution (HBSS) to a final concentration of 3.7%. After incubation in the fixation medium for 30 min at room temperature (293-298 K), cells were rinsed twice with HBSS and treated with cell permeabilization buffer (16 uL of 0.5% Triton X-100) for 10 min at room temperature (293-298 K) before labeling. For mitochondrial membrane potential and mitochondrial measurements, pre-fixed cells were incubated with 50 uL of MitoTracker Red CMXRos (Invitrogen) at a concentration of 250 nM for 30 min before fixation. In the remaining cases, post-fixed cells were labeled by incubation with a multiplexed mixture of primary antibodies in HBSS for 60 min at room temperature (293-298 K) to detect immunoreactivity of c-Jun (1:500), phospho-histone H3 (1:100), phospho-histone H2A.x (1:200), p53 (1:400), alpha-tubulin (1:200) and Hoechst 33342 (2 ug/mL). Cells were labeled for multiplexed imaging on two separate plates: a) Hoechst 33342, MitoTracker Red, phospho-histone H3, and alpha-tubulin, and b) Hoechst 33342, phospho-histone H2A.x, and c-Jun. A final rinse with HBSS (50 uL) was performed before analysis. The primary and secondary antibodies for the proteins were phospho-histone H3 (rabbit anti-phospho-histone H3 and FITC-donkey anti-rabbit IgG), phospho-histone H2A.x (mouse anti-phospho-histone H2A.x and FITC-donkey anti-mouse IgG), c-Jun (rabbit anti-phospho-c-Jun and Cy3-donkey anti-rabbit IgG), p53 (sheep anti-p53 and Cy5-donkey anti-sheep IgG), alpha-tubulin (mouse anti-alpha-tubulin and Cy5-donkey anti-mouse IgG). These antibodies are available as the CellCiphr HepG2 assay kit (Millipore).Digital images of each well were captured using a Cellomics ArrayScan VTI (Thermo Scientific Cellomics) (0.8 NA objective, 0.63x optical coupler, and XF-93 filter set) at 20x magnification. The images were acquired using the autofocus feature of the ArrayScan instrument, which entails the following steps. First, the camera focuses on channel 1 (Hoechst 33342), where nuclei are identified. Second, a Z offset of 1 um is used for capturing mitochondria (MitoTracker Red). […]

Structure (SMILES)	outcome	AC50
CCCCC(CC)CO (stereo not given)	inactive	–
COC(=O)CCC(=O)OC	inactive	–
O=C(O)c1cccnc1	inactive	–
Cc1occc(=O)c1O	inactive	–
CC1(C)C(=O)NC(=O)N1CO	inactive	–
OCC(CO)n1cnc(-c2ccc(F)cc2)c1-c1ccnc(Oc2ccccc2)n1	inactive	–
Oc1ccc(O)cc1	inactive	–
Oc1ccccc1O	–	67.9 µM (active)
O=C(O)CN(CC(=O)O)CC(=O)O	inactive	–
CCCC(=O)O	inactive	–
CC(=O)OCC(COC(C)=O)OC(C)=O	inactive	–
CCOCCOCCO	inactive	–
CC(=O)O[C@]1(C(C)=O)CC[C@H]2[C@@H]3C=C(Cl)C4=CC(=O)[C@@H]5C[C@@H]5[C@]4(C)[C@H]3CC[C@@]21C	inactive	–
CCCCCCCCCCCCCCCCO	inactive	–
CC(C)c1cccc(C(C)C)c1	inactive	–
NC=O	inactive	–
CCCCCCCCCC[N+](C)(C)[O-]	inactive	–
O=Cc1ccccc1C=O	inactive	–
CC(C)NCC(O)c1ccc(O)c(O)c1 (stereo not given)	inactive	–
S=c1[nH]c2ccccc2s1	inactive	–

Structure (SMILES)	outcome	AC50
Cc1cc(Cc2ccc(N)c(C)c2)ccc1N	inactive	–
CCCCCCCCCCCCCCOS(=O)(=O)O	–	114 µM (active)
N[C@@H](Cc1c[nH]c2ccccc12)C(=O)O	inactive	–
Cc1cc(SC2=C(O)C[C@@](CCc3ccc(N)cc3)(C(C)C)OC2=O)c(C(C)(C)C)cc1CO	inactive	–
CC(N)=O	inactive	–
CC(C)COC(=O)CCCCC(=O)OCC(C)C	inactive	–
CCCCC(CC)COP(=O)(OCC(CC)CCCC)OCC(CC)CCCC (stereo not given)	–	68 µM (active)
CC(COCC(C)OC(=O)c1ccccc1)OC(=O)c1ccccc1 (stereo not given)	inactive	–
O=C(N[C@@H](c1ccccc1)[C@@H]1CCCCN1)c1cccc(C(F)(F)F)c1Cl	–	14.3 µM (active)
CO[C@@H]1COCC[C@@H]1N[C@@H]1CC[C@@](C(=O)N2CCc3ncc(C(F)(F)F)cc3C2)(C(C)C)C1	inactive	–
CC(C)(O)c1ccc(CNC(=O)c2cccnc2Oc2ccc(F)cc2)cc1	inactive	–
C#CC(O)C(CC)CCCC (stereo not given)	inactive	–
Nc1nc(Cl)nc2c1ncn2[C@H]1C[C@H](O)[C@@H](CO)O1	–	0.551 µM (active)
NC(=Nc1ccccc1)Nc1ccccc1	inactive	–
CCC(C)N(C)C(=O)c1cc2ccccc2c(-c2ccccc2Cl)n1 (stereo not given)	–	69.8 µM (active)
O=C1NC(=O)C(c2ccccc2)(c2ccccc2)N1	inactive	–
O=NO	inactive	–
Cc1ccc(-c2cc(C(F)(F)F)nn2-c2ccc(S(N)(=O)=O)cc2)cc1	–	106 µM (active)
CC1=C(C)S(=O)(=O)CCS1(=O)=O	inactive	–
C=CCc1ccc(OC)c(OC)c1	inactive	–
